Experimental data: PubChem BioAssay (NCATS)
Results filed as inconclusive are left out. Unmarked numbers belong to inactive results. Activity calls are given as the source filed them. Calls follow the shape of the full dose curve.

assay: qHTS for inhibitors of Rabies Virus screened against the NCATS CANVASS Library (AID 1347402); details: Rabies virus infection cell assay; series mostly up to 45.9 µM; activity change, negative = inhibition: at the top concentration; also: 0% is about no effect

Point of comparison: `CC(=O)O[C@H]1C[C@@]2(C)[C@@H](CC[C@H]3[C@@]4(C)C=CC(=O)[C@@H](C)[C@@H]4[C@H](OC(C)=O)C(=O)[C@@]32C)/C1=C(\CCC=C(C)C)C(=O)O`, “activity change, negative = inhibition” value -0.717%. Against it:
- CCC(C)=C1OC(=O)[C@H](C)[C@H](O)[C@H](Cc2cccnc2)NC(=O)C(NC(=O)c2ncccc2O)C(C)OC1=O (stereo not given in full) — lower, -2.69%
- CC12C[C@]3(O)O[C@@H](O1)[C@]1(COC(=O)c4ccccc4)[C@@H]3CC21OC1OC(CO)C(O)C(O)C1O (stereo not given in full) — lower, -4.13%
- COC(=O)[C@]1([C@H]2CCC(=O)O2)CC(=O)c2c(O)cc(C)cc2O1 — lower, -10.4%
- C/C=C/C1C=CC2CC(C)CC(C)C2C1C(=O)CC(=O)NC(CO)C/C=C/CCCCC (stereo not given) — lower, -19%
- CN1CC[C@]23c4ccccc4N[C@H]1[C@]21CCN(C)[C@H]3Nc2ccccc21 — higher, 8.97%
- COC(=O)[C@@]1(C)CCC[C@]2(C)c3cc(OC)ccc3CC[C@@H]12 — higher, -0.556%
- O=C(O)CC1OCc2c(O)cccc21 (stereo not given) — lower, -1.57%
- CC(C)=CCC/C(C)=C/Cc1cc([C@@H]2CC(=O)c3c(cc(O)c(CC=C(C)C)c3O)O2)ccc1O — lower, -22.1%
- O=C1c2c(O)cc(O)cc2OC(c2ccc(O)cc2)C1O (stereo not given) — lower, -19%
- C[C@@H]1C(=O)[C@]23CC[C@H]1C[C@]21O[C@H]2C(C)(C)C=CC(=O)[C@]23COC1=O — lower, -15.3%
- C/C1=C/[C@@H](C)[C@H](O)[C@@H](O)/C=C/CC/C=C/C(=O)O[C@@H]1[C@H](C)C(=O)CCCC1CC(=O)NC(=O)C1 — lower, -1.67%
- COc1ccc([C@@H]2c3cc4c(cc3C[C@H](C)C2C)OCO4)cc1OC (stereo not given in full) — lower, -29.4%
- C/C(=C\CC/C(C)=C/CC[C@]1(C)CCc2cc(O)cc(C)c2O1)CC/C=C(\C)C(=O)O — lower, -24.6%
- CC(=O)O[C@H]1CC[C@@]2(C)C(CC[C@]3(C)C2CC=C2C4CC(C)(C)CC[C@]4(C)CC[C@]23C)C1(C)C (stereo not given in full) — higher, 2.83%
- O=Cc1ccc2n1C[C@]1(OC2)O[C@H](CO)[C@@H](O)[C@@H]1O — lower, -12.4%
- C=C1[C@H]2CC[C@@]3(C=CC(=O)[C@@](C)(CCC(=O)Nc4c(O)ccc(C(=O)O)c4O)C3C2)[C@H]1O (stereo not given in full) — lower, -7.81%
- CC(C)(Br)[C@@H](Cl)C[C@H](Br)[C@](C)(Cl)/C=C/Br — lower, -28.5%
- CC(CCC[C@]1(C)C(=O)C=C[C@@]23C[C@]4(C)O[C@@H](C[C@@H]4[C@H]2O)C31)C(=O)O (stereo not given in full) — higher, -0.0817%
- C/C=C/C=C/C1(O)C2C=C3C(=O)CC45C(=O)C(O)=C(C)C(=O)C4C1C1(C(=O)C(O)=C(C)C(=O)C351)C2C (stereo not given) — higher, 1.29%
- O=C1c2c(O)cc(O)cc2O[C@@H](c2ccc(O)cc2)[C@@H]1c1c(O)cc(O)c2c(=O)cc(-c3ccc(O)c(O)c3)oc12 — higher, 4.05%
- C[C@@]1(CCC(=O)Nc2c(O)ccc(C(=O)O)c2O)C(=O)C=C[C@]23C[C@H]4C[C@H](O[C@@]4(C)C2)C31 (stereo not given in full) — higher, 6.93%
- O=C1CC(c2ccc(O)cc2)Oc2cc(O)ccc21 (stereo not given) — lower, -20.4%
- CC(C)=CCC[C@]1(C)[C@H]2CC(=O)[C@@]3(CO3)[C@@H]1C2 — lower, -12.5%
- COc1ccc(-c2oc3cc(OC)cc(OC)c3c(=O)c2O)cc1 — lower, -23.3%
- C=C1C(=O)C[C@H]2C[C@@H]1[C@]2(C)CCC=C(C)C — lower, -7.23%
- O=C(O)[C@@]12CO[C@@]3(O)C4CCN(CC[C@H]31)[C@H]4c1c2[nH]c2ccccc12 — lower, -8.87%
- CC(=O)[C@@H]1[C@@H](O)C[C@H]2[C@]3(C)CC[C@H]4C(C)(C)CCC[C@]4(CO)[C@H]3C[C@H]3OC(=O)[C@@H]1[C@@]32C — lower, -19%
- C=C[C@@]1(C)CC[C@@H]([C@H](C)C(=O)/C=C/C(C)C)O1 — higher, 0.952%
- CC(=O)O[C@H]1c2ccccc2-c2c3c(cc4c2[C@@H]1N(C(C)=O)CC4)OCO3 — lower, -30.6%

Point of comparison: `O=C1C[C@@H](c2ccc(O)c(-c3c(O)cc(O)c4c3O[C@H](c3ccc(O)cc3)CC4=O)c2)Oc2cc(O)cc(O)c21`, “activity change, negative = inhibition” value -7.3% [at 27.4 µM]. Against it:
- C=C[C@]1(C)CC[C@@H]([C@H](C)C(=O)OCC)O1 — lower, -31.9% [at 27.4 µM]
- CCCCCCCCC[C@@H]1C[C@@H]2CC[C@H]3[C@@H](C(=O)OCCCCN=C(N)N)[C@@H](C)N=C(N1)N23 — lower, -28.8% [at 27.4 µM]

`COc1ccc2oc3c(OC)c(OC)c(OC)c(OC)c3c(=O)c2c1` showed an activity change, negative = inhibition of -7.41% [at 9.14 µM].

In the case of `CC[C@@H](c1cc(OC)c(OC)cc1OC)[C@H](C)[C@@H](/C(C)=C/c1cc(OC)c(OC)cc1OC)c1cc(OC)c(OC)cc1OC`, the outcome is reported as “inactive”.
